{"source": "PubChem BioAssay AID463173", "about": "(ICCB-Longwood Screening Facility, Harvard Medical School, 2010)", "note": "The whole screen tested about 52,000 compounds, of which about 4,300 (8.3%) were called active. This is one part of a sample in which actives are shown more often than they occur. Rule as the data show it: active = survival mostly below about 52% (no sharp cut-off); inactive = mostly above about 56%.", "data": [{"test_system": "DeltatarO mutant", "assay": "growth inhibition of S. aureus wild type versus tarO mutant, primary screen, teichoic acid synthesis inhibitors, RN4220, OD600 (AID 463173)", "settings": "OD600, 18 h, active compounds read low, screened at 18.75 µg/mL (by protocol)", "values": [{"smiles": "O=C1CCN(C(=O)/C=C/c2ccccc2)c2ccccc21", "survival": "88% (inactive)"}, {"smiles": "Cc1cc(C)cc(N(C)S(=O)(=O)c2nnc(NC(=O)COc3ccc(C)c(C)c3)s2)c1", "survival": "30% (active)"}, {"smiles": "CCOC(=O)c1c(C)[nH]c(C)c1S(=O)(=O)N1CCC(C(=O)NCc2ccc(F)cc2)CC1", "survival": "6% (active)"}, {"smiles": "CCN(CC)c1ccc2cc(C(=O)Nc3cccc(OC)c3)c(=O)oc2c1", "survival": "75% (inactive)"}, {"smiles": "COc1ccc(-c2noc(-c3ccc(NCc4cccnc4)c([N+](=O)[O-])c3)n2)cc1", "survival": "56% (inactive)"}, {"smiles": "O=c1c2cnn(-c3ccc(F)cc3)c2ncn1Cc1ccccc1Cl", "survival": "100% (inactive)"}, {"smiles": "CCOc1ccc(NC(=O)C(NS(=O)(=O)c2ccc3c(c2)CCN3C(C)=O)C(C)C)cc1", "note": "(stereo unspecified)", "survival": "124% (inactive)"}, {"smiles": "Cn1c(-c2ccccc2)cnc1NCc1ccccc1O", "survival": "46% (active)"}, {"smiles": "COc1ccc(C(=O)NCc2ccc3c(c2)CCN3C(=O)c2cccc(C)c2)cc1OC", "survival": "119% (inactive)"}, {"smiles": "COc1ccc(C(=O)Nc2cccc(-c3cn4ccsc4n3)c2)cc1OC", "survival": "92% (inactive)"}, {"smiles": "Cc1[nH]n(-c2ccc(Cl)cc2)c(=O)c1C(=O)c1ccccc1", "survival": "40% (active)"}, {"smiles": "COc1cc(NC(=O)CCN2CCN(c3ccccc3)CC2)cc(OC)c1", "survival": "150% (inactive)"}, {"smiles": "COc1ccc(NC(=O)CCS(=O)(=O)c2cccc3nonc23)cc1Cl", "survival": "68% (inactive)"}, {"smiles": "CCOCCc1nn2c(=O)cc(COC(=O)c3ccc(NC(=O)c4cccs4)cc3)nc2s1", "survival": "112% (inactive)"}, {"smiles": "COc1cccc(CNC(=O)c2ccc3c(c2)nc2n3CCC(C)C2)c1", "note": "(stereo unspecified)", "survival": "72% (inactive)"}, {"smiles": "CN(Cc1ccccc1)C(=O)CSc1nc(-c2ccc(F)cc2)cc(C(F)(F)F)n1", "survival": "31% (active)"}, {"smiles": "Cc1ccc(NC(=O)c2cc(S(=O)(=O)NCCC3=CCCCC3)ccc2F)cc1F", "survival": "115% (inactive)"}, {"smiles": "O=C(Nc1ccc(C(=O)OCc2cc(=O)n3c4c(sc3n2)CCCC4)cc1)c1ccccc1", "survival": "25% (active)"}, {"smiles": "COc1ccc(Cn2nnnc2C(c2ccccc2)N2CCC(C)CC2)cc1", "note": "(stereo unspecified)", "survival": "68% (inactive)"}, {"smiles": "CNC(=O)C1CCC(Cn2c(=O)c3sccc3n(CC(=O)NCc3ccc(F)cc3)c2=O)CC1", "note": "(stereo unspecified)", "survival": "73% (inactive)"}, {"smiles": "COc1cccc(C(=O)NC(=NCCc2c[nH]c3ccc(OC)cc23)Nc2nc(C)cc(C)n2)c1", "survival": "55% (inactive)"}, {"smiles": "COc1cc(C2C(C(=O)Nc3ccccc3C)=C(C)Nc3ncnn32)ccc1OCC(N)=O", "note": "(stereo unspecified)", "survival": "82% (inactive)"}, {"smiles": "COCc1[nH]nc2c1C(c1ccc(F)c(F)c1)C(C#N)=C(N)O2", "note": "(stereo unspecified)", "survival": "74% (inactive)"}, {"smiles": "CC(=O)c1ccc(N2CCN(c3ncnc4c3nc3n4CCCC3)CC2)cc1", "survival": "75% (inactive)"}, {"smiles": "CCOC(=O)c1cnc2ccccc2c1Nc1ccc(N2CCOCC2)cc1", "survival": "63% (inactive)"}, {"smiles": "CCOc1ccc(Br)cc1C1C(C(=O)OC)=C(C)NC2=C1C(=O)c1ccccc12", "note": "(stereo unspecified)", "survival": "48% (inactive)"}, {"smiles": "Cc1ccc(C(=O)Nc2ccc(-n3c(C)nc4ccccc4c3=O)cc2)cc1[N+](=O)[O-]", "survival": "117% (inactive)"}, {"smiles": "COc1ccc(S(=O)(=O)N/N=C(/C2CCCCC2)C(F)(F)F)cc1", "survival": "35% (active)"}, {"smiles": "O=C1N(c2ccccc2)C(=O)N(c2ccccc2)C2c3ccccc3C=CN12", "note": "(stereo unspecified)", "survival": "100% (inactive)"}, {"smiles": "Cc1ccc(F)cc1NC(=O)CCc1c(C)nn(-c2ccc(N3CCCC3)nn2)c1C", "survival": "78% (inactive)"}, {"smiles": "CN(C)c1ccc(C(=O)NC2CCSC2=O)cc1", "note": "(stereo unspecified)", "survival": "66% (inactive)"}, {"smiles": "COc1ccc(OCC(=O)Nc2nnc(S(=O)(=O)N3CCCCCC3)s2)cc1", "survival": "76% (inactive)"}, {"smiles": "Cc1cc(C)c(NC(=O)Cn2nnc(C(=O)NCc3cccs3)c2N)c(C)c1", "survival": "91% (inactive)"}, {"smiles": "COc1ccc(C)c2sc(NC(=O)c3ccc(S(=O)(=O)N4CCCCC4)cc3)nc12", "survival": "92% (inactive)"}, {"smiles": "Cc1cc(F)ccc1NC(=O)CS(=O)(=O)c1cccc2nsnc12", "survival": "77% (inactive)"}, {"smiles": "CC(=O)N1CCCc2cc(S(=O)(=O)NCc3ccccc3Cl)ccc21", "survival": "112% (inactive)"}, {"smiles": "COc1ccc(N(Cc2nnc3n2CCCCC3)C(=O)Nc2cccc(C)c2)cc1Cl", "survival": "81% (inactive)"}, {"smiles": "Cc1ccc(CCNC(=O)CCCc2nnc3n(C)c(=O)c4sccc4n23)cc1", "survival": "86% (inactive)"}, {"smiles": "CCOc1cc(C2c3c(oc4ccccc4c3=O)C(=O)N2Cc2ccc3c(c2)OCO3)ccc1O", "note": "(stereo unspecified)", "survival": "81% (inactive)"}, {"smiles": "CCC(=O)N1CCc2cc(S(=O)(=O)NC(C(=O)NCc3ccc(OC)cc3)C(C)C)ccc21", "note": "(stereo unspecified)", "survival": "92% (inactive)"}, {"smiles": "CC(C)(C)C1CCc2c(sc(NC(=O)c3noc4c3CCCC4)c2C#N)C1", "note": "(stereo unspecified)", "survival": "53% (inactive)"}, {"smiles": "Cc1ccc(S(=O)(=O)Nc2cccc(-c3ccc(N4CCCCC4)nn3)c2)s1", "survival": "76% (inactive)"}, {"smiles": "CCC(C)NC(=O)C1CCN(C(=O)c2cc3sccc3n2Cc2ccc(Cl)cc2)CC1", "note": "(stereo unspecified)", "survival": "45% (active)"}, {"smiles": "CCN1CCOC(=O)C1CC(=O)Nc1ccc(Br)cc1", "note": "(stereo unspecified)", "survival": "44% (active)"}, {"smiles": "COc1cccc(-c2noc(COc3ccccc3Cl)n2)c1", "survival": "81% (inactive)"}, {"smiles": "Cc1ccc2c(C)c(C(=O)N(Cc3ccc(Cl)cc3)C3CCS(=O)(=O)C3)oc2c1", "note": "(stereo unspecified)", "survival": "34% (active)"}, {"smiles": "COCCNC(=O)CSc1c2c(nc3cc(Cl)ccc13)CCCC2", "survival": "71% (inactive)"}, {"smiles": "O=C(NCc1ccccc1Cl)c1ccc(CSCc2ccccc2Cl)o1", "survival": "93% (inactive)"}, {"smiles": "COc1ccc(NC(=O)c2csnn2)cc1Cl", "survival": "86% (inactive)"}, {"smiles": "COc1ccccc1NC(=O)Cn1c(=O)n(Cc2ccccc2)c(=O)c2ccccc21", "survival": "75% (inactive)"}, {"smiles": "Nc1nc(SC#CC(F)(F)F)ns1", "survival": "13% (active)"}]}]}
